According to PubChem BioAssay (NCI):
About 83,000 compounds went through this panel and 20% of them were active in at least one assay; those are over-represented in the sample as a whole.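 Growth was measured after 48 h exposure to one concentration of compound in 96-well plates. Values under 10 count as active.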 A number with no mark means an inactive call. The source made the active and inactive calls.

Experiments:
Test in all cases: NCI-60 one-dose screen, 48 h (100 = growth as untreated, 0 = no growth, -100 = all killed)
Conditions in all cases: 10 µM unless noted
NCI-H23 lung = test system: NCI-H23 lung
NCI-H226 lung = test system: NCI-H226 lung
NCI-H322M lung = test system: NCI-H322M lung
HOP-62 NSCLC = test system: HOP-62 NSCLC
NCI-H460 lung = test system: NCI-H460 lung
HOP-92 NSCLC = test system: HOP-92 NSCLC
NCI-H522 lung = test system: NCI-H522 lung
A549/ATCC NSCLC = test system: A549/ATCC NSCLC
786-0 renal = test system: 786-0 renal
COLO 205 colon = test system: COLO 205 colon

Row | SMILES | growth (NCI-H23 lung) | growth (NCI-H226 lung) | growth (NCI-H322M lung) | growth (HOP-62 NSCLC) | growth (NCI-H460 lung) | growth (HOP-92 NSCLC) | growth (NCI-H522 lung) | growth (A549/ATCC NSCLC) | growth (786-0 renal) | growth (COLO 205 colon)
1 | COc1cccc(NC(=O)[C@H](C(C)C)n2c(=O)[nH]c3ccccc3c2=O)c1 | 99.8% | 92.4% | 117% | 102% | 103% | 110% | 99.1% | 97.9% | 105% | 108%
2 | Cn1nc(C(F)(F)F)cc1-c1c[nH]c(OCc2ccc(Cl)cc2)c(-c2ccc(Cl)c(C(F)(F)F)c2)c1=O | 3.29% (active) | -17.3% (active) | 8.32% (active) | -25% (active) | 2.53% (active) | -22.6% (active) | -1.66% (active) | 13.4% | 3.83% (active) | -31% (active)
3 | Clc1ccccc1Nc1nnc(-c2ccncc2)s1 | 102% | 101% | 93.7% | 118% | 99.7% | 93.9% | 98.6% | 95% | 80.2% | 114%
4 | CC(C)=CCC[C@H](C)c1ccc(C)c2c1OCN(CCO)C2 | 81.7% | 91.2% | 104% | 80.4% | 96% | 4.21% (active) | 78.1% | 82.4% | 61% | 119%
5 | O=C1OCC2=C1C(c1cccc(Br)c1)c1cc3c(cc1N2CCO)OCCO3 (stereo not given) | 27.5% | -4.52% (active) | 35% | 28.7% | 0.468% (active) | 25.2% | -11.5% (active) | 13.5% | 21.8% | -24.5% (active)
6 | Fc1[nH]nc2ccc([C@@H]3Nc4ccc5[nH]ncc5c4[C@H]4C5CCC(C5)[C@@H]34)cc12 (stereo not given in full) | 45.2% | 47.5% | 47.7% | 37.6% | 11.5% | 67.3% | 10.3% | 28% | 51.9% | 9.22% (active)
7 | O=C(CCc1nc2sc3c(c2c(=O)[nH]1)CCC3)NCc1cn(-c2ccccc2)nc1-c1ccccc1 | 66.2% | 92.2% | 92.8% | 80.8% | 1.28% (active) | 95.9% | 78.9% | 16.5% | 98.4% | 75.7%
8 | COc1ccc(-c2cnc3ccnn3c2-c2cc(OC)c(OC)c(OC)c2)cc1 | 42.7% | 65.5% | 55.8% | 40% | 11.1% | 103% | 10.1% | 46.8% | 40.3% | -31.2% (active)
9 | O=C1/C(=C\c2cccn2Cc2ccc(F)cc2)c2ccccc2N1c1c(Cl)cccc1Cl | 81.1% | 64% | 69.4% | 92.1% | 87.7% | 66% | 77% | 69.4% | 76.6% | 84.9%
10 | Cc1n(Cc2ccc3ccccc3n2)cc[n+]1Cc1ccc2ccccc2n1 | 69.8% | 88.1% | 103% | 90.6% | 95% | 74.5% | 35.9% | 88.6% | 97.8% | 33.2%
11 | CCOC(=O)c1ccc(NC(=O)NC2=NCCS2)cc1 | 18.4% | 13.5% | 77.7% | 35.7% | 19.5% | 73.6% | 20.8% | 22.5% | 33.8% | 103%
12 | CN(C)c1ccc(C(c2ccccc2)c2ccc(N(C)C)cc2)cc1 | 79.1% | 95.2% | 128% | 104% | 99% | 63.4% | 88.3% | 91.8% | 97.5% | 111%
13 | COc1cc2c(cc1I)-c1c(cc(OC)c(OC)c1OC)CC[C@@H]2NC(C)=O | 4.9% (active) | 33.6% | 61.6% | 14.7% | 1.44% (active) | 43.7% | -22.3% (active) | 28.3% | 16.4% | -52.8% (active)
14 | COc1cc2nccc(Oc3ccc(NC(=O)C4(C(=O)Nc5c(F)cc(F)cc5F)CC4)cc3)c2cc1Oc1ccc(N)cn1 | 53.6% | 37.7% | 74.8% | 67.7% | 65.4% | 2.04% (active) | 55% | 48% | 96.5% | 44.3%
15 | CCN(CC)CCCC(C)Nc1cnc(C(=O)Nc2cccc3ccc(OC)nc23)cn1 (stereo not given) | 96.1% | 61.4% | 75.5% | 94.2% | 1.05% (active) | 49.5% | 5.07% (active) | 81.2% | 73.4% | 71.4%
16 | CCc1ccc(Nc2ncnc3c2cnn3-c2cccc(Br)c2)cc1 | 96.1% | 85.7% | 105% | 84% | 102% | 91.8% | 89.1% | 97.2% | 106% | 104%
17 | COc1ccc(C2C3CCc4ccccc4C3=NN2C(=O)c2cc(OC)c(OC)c(OC)c2)cc1O (stereo not given) | 98% | 89.1% | 86.2% | 92.8% | 108% | 84.2% | 81.8% | 102% | 106% | 113%
18 | COc1ccc(-c2nsc3c2NC(=O)CC3c2cccc(F)c2)cc1 (stereo not given) | 59% | 76.5% | 53.6% | 60.2% | 10.4% | 52.7% | 4.49% (active) | 34.3% | 80% | 25.8%
19 | CCCN(CCC)CC(O)COc1ccccc1C(=O)Nc1ccccc1 (stereo not given) | 90.9% | 78.9% | 119% | 66.5% | 97.6% | 84.2% | 55.8% | 40.4% | 88% | 46.1%
20 | CCCCCCCCCCCC1=NC(C)(C)CN1C(C)(C)CO | 59.5% | 94.8% | 92.6% | 60.4% | 28.2% | 28.7% | 47.5% | 68.8% | 71.6% | -81.4% (active)
21 | O=C(C(=O)c1cccnc1)c1cccnc1 | 98.8% | 115% | 117% | 98.4% | 111% | 103% | -0.192% (active) | 111% | 101% | 174%
22 | CNC(=O)c1cc(Oc2ccc(NC(=O)c3nc(S(C)(=O)=O)n(C)c3-c3ccc(F)cc3)cc2)ccn1 | 79.1% | 87.4% | 62.5% | 91.3% | 59.4% | 77.3% | 84.5% | 82.5% | 75.4% | 59.4%
23 | O=C(Nc1ccccc1Cl)Oc1ccc2ccccc2c1 | 91.3% | 88.2% | 109% | 92.9% | 102% | 101% | 79.6% | 94.9% | 90.9% | 118%
24 | Oc1c(-c2cc(C(F)(F)F)[nH]n2)cc(Cl)c(OCc2ccc(Cl)cc2)c1-c1ccc(Cl)c(C(F)(F)F)c1 | 6% (active) | -13.2% (active) | 8.73% (active) | -20.9% (active) | 7.68% (active) | -12.1% (active) | -2.6% (active) | 11.6% | -21.4% (active) | -38.8% (active)
25 | NCCCOc1cc2ccccc2cc1C(=O)NCCCOc1cc2ccccc2cc1C(=O)Nc1ccc(Cl)cc1O | -67.6% (active) | -85.8% (active) | -51.9% (active) | -100% (active) | -72.3% (active) | -75.9% (active) | -65.1% (active) | -75.2% (active) | -82.4% (active) | -54.1% (active)
